Data taken from PubChem BioAssay (NCATS).
Records with an inconclusive call do not appear. Entries that show only a call come without a potency. Unmarked numbers belong to inactive results. Calls of active or inactive are those of the source. Unless noted, the call rests on the fitted dose curve; in most records, active means well fitted curve in the direction sought with a large enough effect; inconclusive means small, poorly fitted or top-dose-only effect, or another doubt; inactive means no such curve, though single readings can be large; an effect the other way counts as inactive or inconclusive.

How the values were obtained:
[1] = qHTS for Inhibitors of Plasmodium falciparum (7G8) proliferation (AID 504316); further: nearly all actives have a fitted effect of over 65% in size
Procedure, shortened: (§1)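 Erythrocytes infected with P. falciparum line (0.3% parasitemia, 2.5% hematocrit final) incubated with compounds 72 h at 37 °C, 5% CO2; SYBR Green lysis buffer added, fluorescence read next day. Normalized to 0.29 uM artemisinin and DMSO.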

[2] = qHTS for Inhibitors of Plasmodium falciparum (HB3) proliferation (AID 504318); further: nearly all actives have a fitted effect of over 60% in size
Procedure, shortened: as §1

[3] = qHTS for Inhibitors of Plasmodium falciparum (CP250) proliferation (AID 504320)
Procedure, shortened: as §1

[4] = molecular target: Atrial natriuretic peptide receptor 1 (Homo sapiens) (UniProt P16066); test: Natriuretic polypeptide receptor (hNpr1) antagonism - Pilot CMLD screen (AID 1347052; calls by dose curve;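 further: cGMP level read as GloSensor luciferase luminescence after agonist stimulation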)
Sequence of Atrial natriuretic peptide receptor 1 (Homo sapiens) (P16066 whole entry, looked up): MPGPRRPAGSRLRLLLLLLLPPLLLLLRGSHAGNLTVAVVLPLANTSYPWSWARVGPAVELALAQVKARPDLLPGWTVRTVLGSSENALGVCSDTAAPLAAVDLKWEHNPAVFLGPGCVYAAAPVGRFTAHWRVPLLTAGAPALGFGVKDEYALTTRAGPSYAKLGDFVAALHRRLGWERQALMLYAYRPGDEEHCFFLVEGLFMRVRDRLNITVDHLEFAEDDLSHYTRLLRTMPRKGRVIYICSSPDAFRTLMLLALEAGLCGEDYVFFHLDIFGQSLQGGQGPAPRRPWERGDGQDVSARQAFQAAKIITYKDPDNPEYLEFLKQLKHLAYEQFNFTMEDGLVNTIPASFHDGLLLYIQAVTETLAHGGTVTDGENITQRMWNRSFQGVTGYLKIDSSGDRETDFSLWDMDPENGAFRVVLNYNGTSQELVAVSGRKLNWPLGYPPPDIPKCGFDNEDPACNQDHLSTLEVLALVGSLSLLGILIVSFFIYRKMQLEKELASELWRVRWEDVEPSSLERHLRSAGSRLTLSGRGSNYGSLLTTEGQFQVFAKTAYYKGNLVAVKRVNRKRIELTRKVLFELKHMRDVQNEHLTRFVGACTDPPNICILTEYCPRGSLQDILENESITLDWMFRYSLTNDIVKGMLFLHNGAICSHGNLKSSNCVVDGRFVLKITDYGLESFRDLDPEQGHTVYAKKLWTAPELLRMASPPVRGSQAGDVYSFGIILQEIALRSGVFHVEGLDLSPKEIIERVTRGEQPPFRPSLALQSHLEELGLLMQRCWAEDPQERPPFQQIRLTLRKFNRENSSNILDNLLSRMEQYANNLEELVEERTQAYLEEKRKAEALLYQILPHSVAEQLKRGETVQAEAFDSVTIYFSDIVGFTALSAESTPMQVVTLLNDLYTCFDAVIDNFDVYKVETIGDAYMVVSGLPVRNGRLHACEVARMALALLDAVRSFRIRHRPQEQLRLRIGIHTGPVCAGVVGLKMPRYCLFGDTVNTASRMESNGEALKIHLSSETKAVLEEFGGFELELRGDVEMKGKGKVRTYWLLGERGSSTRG
Potency means the concentration at half of the fitted maximal effect.

SMILES | Potency [1] | Potency [2] | Potency [3] | Potency [4]
CCN1C(=O)NC(c2cccs2)C(C(C)=O)=C1C (stereo not drawn) | inactive | inactive | inactive | inactive
CCN1C(N(C)CCc2ccc(Br)cc2)=NC(c2ccccc2)C(C(=O)OC)=C1C (stereo not drawn) | inactive | inactive | – | inactive
COC(=O)c1c(C(=O)OC)c2c3cc(OC)c(OC)cc3cc([Si](C)(C)C)n2c1C(=O)OC | 1.51 µM (active) | 2.13 µM (active) | inactive | inactive
CC1=C[C@@H](COc2ccccc2)O[C@@]2(C1)C(=O)N(Cc1ccccc1)c1ccccc12 | 0.757 µM (active) | inactive | inactive | inactive
CC(CCN1CCCc2nc(C)c(C)cc21)=NO[C@H](C)c1cn([C@H](CO)Cc2ccccc2)nn1 | 1.51 µM (active) | – | – | inactive
COC(=O)C1=C(C)N(Cc2ccccc2)C(=NCCCCO)NC1c1cccc(F)c1 (stereo not drawn) | inactive | inactive | – | inactive
COC(=O)C1=C(C)N(Cc2ccccc2)C(=NCCc2ccc([N+](=O)[O-])cc2)NC1c1cccc(F)c1 (stereo not drawn) | 2.69 µM (active) | inactive | – | inactive
C[C@@H]1CC2=CCCC2[C@]2(O1)C(=O)N(CC1CC1)c1cccc(Br)c12 (stereo partly drawn) | inactive | inactive | inactive | inactive
Cc1ccccc1Nc1oc(-c2ccccc2)nc1C(C)(C)C | 1.9 µM (active) | 1.69 µM (active) | – | inactive
c1ccc(C2NCCc3c2[nH]c2ccccc32)cc1 (stereo not drawn) | inactive | inactive | inactive | inactive
CCCNC(=O)OC[C@H]1O[C@H](CCON=C(C)CCN2CCCCc3nc(C)c(C)cc32)C=C[C@H]1Oc1ccc(OC)cc1 | 1.9 µM (active) | 2.82 µM (active) | – | inactive
COC(=O)C1=C(C(=O)OC)[C@@H]2N(Cc3ccccc3)c3ccccc3[C@@]23C[C@@H](CO)N(C(=O)CC(C)C)C3=N1 | 1.69 µM (active) | – | – | inactive
CC(C)(C)Nc1oc(-c2ccccc2)nc1C=Cc1ccccc1 | 1.51 µM (active) | 1.69 µM (active) | – | inactive
C[C@H]1C=CCC(=O)N[C@@H](c2ccccc2)[C@@H](C)C=CCC(=O)N[C@@H]1c1ccccc1 | 0.426 µM (active) | 1.51 µM (active) | inactive | inactive
COC(=O)C1=C(C)N(Cc2ccccc2)C(=NCC(C)C)NC1c1cccc(F)c1 (stereo not drawn) | inactive | inactive | – | inactive
O=C1CCCC2=C1[C@H]1O[C@](CCCCN3C(=O)c4ccccc4C3=O)(Cc3ccccc31)O2 | 1.9 µM (active) | – | inactive | inactive
CCCC[C@]12Cc3cc(C#N)ccc3[C@H](O1)c1c(cc(C)n(Cc3ccccc3)c1=O)O2 | 1.69 µM (active) | – | inactive | inactive
N#Cc1ccc2c(c1)C[C@]1(CCCCN3C(=O)c4ccccc4C3=O)Oc3c(c(=O)oc4ccccc34)[C@H]2O1 | 1.51 µM (active) | – | inactive | inactive
C=CC[C@](C)(O)c1ccccc1 | 1.51 µM (active) | – | inactive | inactive
CCN1C(=NCc2cc(OC)c(OC)c(OC)c2)NC(c2cccc(C(F)(F)F)c2)C(C(=O)OC)=C1C (stereo not drawn) | 1.9 µM (active) | – | inactive | inactive
COC(=O)C1=C(C)N(Cc2ccccc2)C(=NCc2ccc3c(c2)OCO3)NC1CCc1ccccc1 (stereo not drawn) | inactive | – | inactive | inactive
COC(=O)C1=C(C)N(Cc2ccccc2)C(=S)NC1c1cccc(C(F)(F)F)c1 (stereo not drawn) | inactive | – | inactive | inactive
CC(C)=CCN1C(=O)[C@@]2(CC(C)=CC[C@@H](COc3ccccc3)O2)c2ccccc21 | 2.69 µM (active) | – | inactive | inactive
COc1cc2c(cc1OC)[C@@H]1O[C@](CCCCN3C(=O)c4ccccc4C3=O)(C2)Oc2cc(C)n(Cc3ccccc3)c(=O)c21 | 1.51 µM (active) | – | 1.69 µM (active) | inactive
COc1cc2c(cc1OC)[C@@H]1O[C@](c3ccsc3)(C2)Oc2cc(C)n(Cc3ccccc3)c(=O)c21 | 1.51 µM (active) | – | inactive | 0.531 µM (active)
COCc1cc2cc3c(cc2c2c(C(=O)OC)c(C(=O)OC)c(C(=O)OC(C)(C)C)n12)OCO3 | 1.51 µM (active) | – | inactive | 3.35 µM (active)
O=C1c2ccccc2C(=O)N1CCCC[C@]12Cc3ccccc3[C@H](O1)c1c(c3ccccc3oc1=O)O2 | 1.51 µM (active) | – | 1.69 µM (active) | inactive
COC(=O)CC1OC1[C@H](C)[C@@H](OC)C(C)C (stereo partly drawn) | 1.69 µM (active) | – | inactive | inactive
